Counter-ions that a name gives are not always drawn.
test system: LOC_OS01G39600-cb002; experiment: thermal shift delta Tm vs DMSO control; higher = stronger stabilization (binding); details: 12.5 µM; protein concentration 2 µM
Outline: (§1)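 Thermal shift values come from differential scanning fluorimetry on purified rice kinase domains made in E. coli, with melting temperatures obtained from Boltzmann fits. Samples of 19.5 μl held 2 μM kinase, 100 mM potassium phosphate pH 7.5, 150 mM NaCl, 10% glycerol, 5 × SYPRO Orange and compound in DMSO, and were heated from 25°C to 95°C at 0.05°C/s. Each shift is a triplicate mean relative to the DMSO-only protein sample.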
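Also: purified Escherichia coli-expressed rice kinase domain construct.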

| Structure (SMILES) | thermal shift delta Tm [°C] |
| --- | --- |
| Cc1cnc(Nc2ccc(OCCN3CCCC3)cc2)nc1Nc1cccc(S(=O)(=O)NC(C)(C)C)c1 | 5.09 |
| CN1CCN(CCOc2cc(OC3CCOCC3)c3c(Nc4c(Cl)ccc5c4OCO5)ncnc3c2)CC1 [Saracatinib (AZD0530)] | -0.05 |
| Cn1cc(-c2ccc(F)c(C(F)(F)F)c2)nc1C1CCN(c2ncnc3[nH]ncc23)CC1 | 0.71 |
| O=C(O)c1ccc2c(c1)nc(Nc1cccc(Cl)c1)c1ccncc12 [Silmitasertib (CX-4945)] | 6.15 |
| Cn1c(=O)c(F)c(Nc2ccc(I)cc2F)c2c(=O)n(C[C@@H](O)CO)cnc21 | 0.25 |
| O=C(NC[C@H](O)CO)c1ccncc1Nc1ccc(I)cc1F | -0.15 |
| COc1c(C)c(C(=O)c2ccc(N)c(C(=O)O)c2)n2ccccc12 | -11.6 |
| COc1cc(N2CCC(N)CC2)ccc1Nc1ncc(Cl)c(-c2c[nH]c3ccccc23)n1 | -2.78 |
| C=CC(=O)Nc1ccc2ncnc(Nc3ccc(OCc4cccc(F)c4)c(Cl)c3)c2c1 | 3.44 |
| CCS(=O)(=O)N1CCN(c2ccc(Nc3ncc(C(N)=O)c(NC4CC4)n3)cc2)CC1 | 4.63 |
| O=C1c2ccc(Nc3ccc(F)cc3F)cc2CCc2ccc(OC[C@H](O)CO)cc21 [Skepinone-L] | -1.35 |
| CCN1C(=O)CNc2ncc(-c3ccc(-c4nc[nH]n4)nc3C)nc21 | -1.87 |
| Cc1ccc(CNc2ncnc3ccc(-c4ccc(CO)o4)cc23)o1 | 0.85 |
| CCc1cncnc1N1CCN(Cc2nc3ccc(C(F)(F)F)cc3[nH]2)CC1 | -0.18 |
| Cc1cc(CN2CCN(c3c(Br)cnc4nc(-c5ccc(N6CCN(C)CC6)cc5)[nH]c34)CC2)no1 | 4.92 |
| Cc1nc(-c2cn3c(n2)-c2ccc(-c4cnn(C(C)(C)C(N)=O)c4)cc2OCC3)n(C(C)C)n1 [Taselisib (GDC 0032)] | -0.05 |
| Cc1ccc(NC(=O)c2ccc(CN3CCN(C)CC3)cc2)cc1Nc1nccc(-c2cccnc2)n1 [Imatinib Mesylate (STI571)] | 0.07 |
| O=c1cc(N2CCOCC2)oc2c(-c3ccccc3)cccc12 | 0.29 |
| Nc1ncccc1-c1nc2ccc(-c3ccccc3)nc2n1-c1ccc(C2(N)CCC2)cc1 [Miransertib (ARQ 092) HCl] | 0.14 |

| Structure (SMILES) | thermal shift delta Tm [°C] |
| --- | --- |
| CNS(=O)(=O)C[C@H]1CC[C@H](N(C)c2[nH]cnc3nccc2-3)CC1 [Oclacitinib] | 1.81 |
| N#Cc1ccc2[nH]c(O)c(-c3ccc(CN4CCOCC4)cn3)c2c1 | 1.95 |
| C[C@]1(O)C[C@@H](c2nc(-c3ccc4ccc(-c5ccccc5)nc4c3)c3c(N)nccn32)C1 [Linsitinib (OSI-906)] | 1.68 |
| CN1CCC(COc2cnc(-c3cccc(Cn4nc(-c5cccc(C#N)c5)ccc4=O)c3)nc2)CC1 | 0.63 |
| CC(C)(C)c1nc(-c2ccc(NC(=O)Nc3cccc(C(F)(F)F)c3)c3ccccc23)c2c(N)nccn12 [kira6] | 1.51 |
| Oc1c(F)cc(-c2cnccc2-c2ccc(N3CCOCC3)cc2)cc1F | -0.24 |
| CC(C)[C@H](CO)Nc1nc(Nc2cccc(Cl)c2)c2ncn(C(C)C)c2n1 [Purvalanol A] | -0.08 |
| CNC(=O)c1cc(Oc2ccc(NC(=O)Nc3ccc(Cl)c(C(F)(F)F)c3)cc2)ccn1 [Sorafenib] | 1.52 |
| O=c1cc(-c2cccc3c2Sc2ccccc2S3)oc(N2CCOCC2)c1 | 0.29 |
| N#Cc1c(Oc2ccc(F)c(NC(=O)Cc3cccc(C(F)(F)F)c3)c2)ccc2nc(NC(=O)C3CC3)sc12 | 0.16 |
| CC[C@@](C)(Nc1ccnc(-c2c[nH]c3ncccc23)n1)C(=O)NCC(F)(F)F [Decernotinib (VX-509)] | -0.05 |
| CCNC(=O)Nc1ccc(-c2nc3c(c(N4CCOC[C@@H]4C)n2)CCN(C2COC2)C3)cc1 | -0.29 |
| COc1cc(OC)cc(N(CCNC(C)C)c2ccc3ncc(-c4cnn(C)c4)nc3c2)c1 | 1.11 |
| C[C@@]1(C(=O)Nc2ccc(F)nc2)CCCN1c1nc(Nc2cc(C3CC3)n[nH]2)c2cccn2n1 | 4.9 |
| O=C1CCc2c(Oc3ccc4c(c3)[C@@H]3[C@H](O4)[C@H]3c3nc4cc(C(F)(F)F)ccc4[nH]3)ccnc2N1 [Lifirafenib (BGB-283)] | 0.61 |
| O=C1Nc2ccc(CN3C(=O)CSC3=O)cc2/C1=C/c1cc(CN2CCOCC2)c[nH]1 | 0.49 |
| CN(c1ccccc1CNc1nc(Nc2ccc3c(c2)CC(=O)N3)ncc1C(F)(F)F)S(C)(=O)=O | 8.33 |
| Cc1nc(N)sc1-c1ccnc(Nc2ccc(N3CCOCC3)cc2)n1 | 3.24 |

test system: LOC_OS01G48390-cb002; experiment: as above; details: 12.5 µM; protein concentration 2 µM
Outline: as §1

| Structure (SMILES) | thermal shift delta Tm [°C] |
| --- | --- |
| Cc1cnc(Nc2ccc(OCCN3CCCC3)cc2)nc1Nc1cccc(S(=O)(=O)NC(C)(C)C)c1 | 0.66 |
| CN1CCN(CCOc2cc(OC3CCOCC3)c3c(Nc4c(Cl)ccc5c4OCO5)ncnc3c2)CC1 [Saracatinib (AZD0530)] | 0.23 |
| Cn1cc(-c2ccc(F)c(C(F)(F)F)c2)nc1C1CCN(c2ncnc3[nH]ncc23)CC1 | 0.47 |
| O=C(O)c1ccc2c(c1)nc(Nc1cccc(Cl)c1)c1ccncc12 [Silmitasertib (CX-4945)] | 0.06 |
| Cn1c(=O)c(F)c(Nc2ccc(I)cc2F)c2c(=O)n(C[C@@H](O)CO)cnc21 | 0.55 |
| O=C(NC[C@H](O)CO)c1ccncc1Nc1ccc(I)cc1F | 0.13 |
| COc1c(C)c(C(=O)c2ccc(N)c(C(=O)O)c2)n2ccccc12 | 0.46 |
| COc1cc(N2CCC(N)CC2)ccc1Nc1ncc(Cl)c(-c2c[nH]c3ccccc23)n1 | 0.17 |
| C=CC(=O)Nc1ccc2ncnc(Nc3ccc(OCc4cccc(F)c4)c(Cl)c3)c2c1 | 3.63 |
| CCS(=O)(=O)N1CCN(c2ccc(Nc3ncc(C(N)=O)c(NC4CC4)n3)cc2)CC1 | 1.17 |
| O=C1c2ccc(Nc3ccc(F)cc3F)cc2CCc2ccc(OC[C@H](O)CO)cc21 [Skepinone-L] | 0.21 |
| CCN1C(=O)CNc2ncc(-c3ccc(-c4nc[nH]n4)nc3C)nc21 | 0.34 |
| Cc1ccc(CNc2ncnc3ccc(-c4ccc(CO)o4)cc23)o1 | 0.79 |
| CCc1cncnc1N1CCN(Cc2nc3ccc(C(F)(F)F)cc3[nH]2)CC1 | 0.61 |
| Cc1cc(CN2CCN(c3c(Br)cnc4nc(-c5ccc(N6CCN(C)CC6)cc5)[nH]c34)CC2)no1 | 3.13 |
| Cc1nc(-c2cn3c(n2)-c2ccc(-c4cnn(C(C)(C)C(N)=O)c4)cc2OCC3)n(C(C)C)n1 [Taselisib (GDC 0032)] | 0.45 |
| Cc1ccc(NC(=O)c2ccc(CN3CCN(C)CC3)cc2)cc1Nc1nccc(-c2cccnc2)n1 [Imatinib Mesylate (STI571)] | 0.86 |
| O=c1cc(N2CCOCC2)oc2c(-c3ccccc3)cccc12 | 1.24 |
| Nc1ncccc1-c1nc2ccc(-c3ccccc3)nc2n1-c1ccc(C2(N)CCC2)cc1 [Miransertib (ARQ 092) HCl] | 0.09 |

| Structure (SMILES) | thermal shift delta Tm [°C] |
| --- | --- |
| CNS(=O)(=O)C[C@H]1CC[C@H](N(C)c2[nH]cnc3nccc2-3)CC1 [Oclacitinib] | 2.77 |
| N#Cc1ccc2[nH]c(O)c(-c3ccc(CN4CCOCC4)cn3)c2c1 | 1.33 |
| C[C@]1(O)C[C@@H](c2nc(-c3ccc4ccc(-c5ccccc5)nc4c3)c3c(N)nccn32)C1 [Linsitinib (OSI-906)] | 0.41 |
| CN1CCC(COc2cnc(-c3cccc(Cn4nc(-c5cccc(C#N)c5)ccc4=O)c3)nc2)CC1 | 0.2 |
| CC(C)(C)c1nc(-c2ccc(NC(=O)Nc3cccc(C(F)(F)F)c3)c3ccccc23)c2c(N)nccn12 [kira6] | 1.52 |
| Oc1c(F)cc(-c2cnccc2-c2ccc(N3CCOCC3)cc2)cc1F | 0 |
| CC(C)[C@H](CO)Nc1nc(Nc2cccc(Cl)c2)c2ncn(C(C)C)c2n1 [Purvalanol A] | 2.56 |
| CNC(=O)c1cc(Oc2ccc(NC(=O)Nc3ccc(Cl)c(C(F)(F)F)c3)cc2)ccn1 [Sorafenib] | 2.74 |
| O=c1cc(-c2cccc3c2Sc2ccccc2S3)oc(N2CCOCC2)c1 | 2.17 |
| N#Cc1c(Oc2ccc(F)c(NC(=O)Cc3cccc(C(F)(F)F)c3)c2)ccc2nc(NC(=O)C3CC3)sc12 | 1.04 |
| CC[C@@](C)(Nc1ccnc(-c2c[nH]c3ncccc23)n1)C(=O)NCC(F)(F)F [Decernotinib (VX-509)] | 1.08 |
| CCNC(=O)Nc1ccc(-c2nc3c(c(N4CCOC[C@@H]4C)n2)CCN(C2COC2)C3)cc1 | 0.42 |
| COc1cc(OC)cc(N(CCNC(C)C)c2ccc3ncc(-c4cnn(C)c4)nc3c2)c1 | 2.48 |
| C[C@@]1(C(=O)Nc2ccc(F)nc2)CCCN1c1nc(Nc2cc(C3CC3)n[nH]2)c2cccn2n1 | 1.12 |
| O=C1CCc2c(Oc3ccc4c(c3)[C@@H]3[C@H](O4)[C@H]3c3nc4cc(C(F)(F)F)ccc4[nH]3)ccnc2N1 [Lifirafenib (BGB-283)] | 1.85 |
| O=C1Nc2ccc(CN3C(=O)CSC3=O)cc2/C1=C/c1cc(CN2CCOCC2)c[nH]1 | 1.28 |
| CN(c1ccccc1CNc1nc(Nc2ccc3c(c2)CC(=O)N3)ncc1C(F)(F)F)S(C)(=O)=O | 3.62 |
| Cc1nc(N)sc1-c1ccnc(Nc2ccc(N3CCOCC3)cc2)n1 | 2.34 |

Reference: the supplement of paper PMC9694430
